As usually defined, the residual activity is the signal under treatment as a percentage of the control signal.

The target in assay [1] is G protein-coupled receptor kinase 5 (Homo sapiens) (UniProt P34947). Conditions: at 1 µM.
In assay [2] the target is G protein-coupled receptor kinase 6 (Homo sapiens) (UniProt P43250). Conditions: at 1 µM.
G protein-coupled receptor kinase 6 (Homo sapiens), sequence (P43250 whole entry, looked up): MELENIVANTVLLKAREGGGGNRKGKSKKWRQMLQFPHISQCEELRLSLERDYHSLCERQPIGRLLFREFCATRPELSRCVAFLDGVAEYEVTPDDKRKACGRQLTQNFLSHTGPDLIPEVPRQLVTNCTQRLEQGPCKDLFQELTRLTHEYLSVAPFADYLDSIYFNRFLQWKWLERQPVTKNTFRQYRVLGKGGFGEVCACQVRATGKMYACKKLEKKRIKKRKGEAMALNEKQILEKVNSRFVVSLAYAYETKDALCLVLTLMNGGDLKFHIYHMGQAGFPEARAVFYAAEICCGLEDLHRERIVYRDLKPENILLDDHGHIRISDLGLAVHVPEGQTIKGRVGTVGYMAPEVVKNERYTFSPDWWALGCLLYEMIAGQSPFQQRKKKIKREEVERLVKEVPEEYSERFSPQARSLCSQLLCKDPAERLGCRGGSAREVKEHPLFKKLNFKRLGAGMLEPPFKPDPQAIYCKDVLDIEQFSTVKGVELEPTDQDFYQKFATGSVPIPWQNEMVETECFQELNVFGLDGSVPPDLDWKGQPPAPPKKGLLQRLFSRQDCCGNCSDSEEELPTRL

G protein-coupled receptor kinase 5 (Homo sapiens), sequence (P34947 whole entry, looked up): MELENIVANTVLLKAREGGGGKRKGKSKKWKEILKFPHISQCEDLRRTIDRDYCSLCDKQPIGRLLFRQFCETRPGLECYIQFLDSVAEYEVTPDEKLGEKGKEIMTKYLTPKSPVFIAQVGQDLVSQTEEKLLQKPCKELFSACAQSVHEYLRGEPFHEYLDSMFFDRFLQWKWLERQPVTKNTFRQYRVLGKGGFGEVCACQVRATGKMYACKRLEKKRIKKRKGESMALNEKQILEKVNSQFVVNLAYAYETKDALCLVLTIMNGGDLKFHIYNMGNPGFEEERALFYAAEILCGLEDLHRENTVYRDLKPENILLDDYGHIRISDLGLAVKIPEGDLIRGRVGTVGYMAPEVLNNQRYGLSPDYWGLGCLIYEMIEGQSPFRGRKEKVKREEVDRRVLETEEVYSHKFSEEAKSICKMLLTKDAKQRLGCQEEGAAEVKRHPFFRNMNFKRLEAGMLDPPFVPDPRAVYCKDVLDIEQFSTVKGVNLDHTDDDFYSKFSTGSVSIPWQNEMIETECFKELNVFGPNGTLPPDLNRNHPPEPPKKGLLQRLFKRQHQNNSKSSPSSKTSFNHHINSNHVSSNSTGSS

On to `O=C1Nc2ccc(Br)cc2/C1=C\c1cc2c([nH]1)CCCC2`, for which the results for the residual activity in assay [1] and in assay [2] were 104% and 102%, respectively. As for `N#C/C(=C(\N)Sc1ccc(N)cc1)c1ccccc1C(F)(F)F`, the residual activity in assay [1] came out at 97%; in assay [2], 86%. With `CC#CC(=O)Nc1cc2c(Nc3ccc(F)c(Cl)c3)ncnc2cn1`, the residual activity in assay [1] stood at 100%; in assay [2], 95%. Consider `CO[C@H]1C[C@@H]2CC[C@@H](C)[C@@](O)(O2)C(=O)C(=O)N2CCCC[C@H]2C(=O)O[C@H]([C@H](C)C[C@@H]2CC[C@@H](O)[C@H](OC)C2)CC(=O)[C@H](C)/C=C(\C)[C@@H](O)[C@@H](OC)C(=O)[C@H](C)C[C@H](C)/C=C/C=C/C=C/1C`, for which the residual activity in assay [1] worked out at 95%; in assay [2] it was 89%.

`Cc1cc(Nc2nc(-c3ccccc3)nc3ccccc23)n[nH]1`: the residual activity in assay [2] worked out at 76%. On to `c1ccc(-c2n[nH]c3c2oc2ccccc23)cc1`, for which the residual activity in assay [1] came to 91%; in assay [2], 99%. The matching figures for `O=C(Nc1cccc(Nc2nccc(Nc3cccc(C(F)(F)F)c3)n2)c1)C1CC1`: 94% and 99%. `O=C1Nc2ccc(Cl)cc2/C1=C/c1cc(Cl)c(O)c(Cl)c1`: the residual activity in assay [2] worked out at 90%. Still for that read-out and setting: then `CCOC(=O)c1c(C)[nH]c(/C=C2\C(=O)Nc3ccccc32)c1C`, with 98%.

As to `Oc1n[nH]c2nnc(-c3c(-c4ccccc4)nn4ccccc34)cc12`, the residual activity in assay [1] was 87%; in assay [2] it was 83%. As to `COc1cccc(-c2cc(=O)c3ccccc3o2)c1N`, the residual activity stood at 100% in assay [1] and 99% in assay [2]. On to `O=c1c2ccccc2[nH]c(=S)n1CCN1CCC(=C(c2ccc(F)cc2)c2ccc(F)cc2)CC1`, for which the residual activity is 101% in assay [1] and 91% in assay [2].

Consider `O=C(Nc1cccc(Nc2cc(Nc3cccc(C(F)(F)F)c3)ncn2)c1)C1CC1`, for which the residual activity in assay [1] came out at 102%; in assay [2], 98%. Take `N#Cc1c(NC(=O)c2cccc3ccccc23)sc2c1CCCC2`: the residual activity in assay [2] turned out to be 98%. Turning to `CCN(CC)C(=O)c1ccc(Nc2nc(OCC3CCCCC3)c3nc[nH]c3n2)cc1`, in assay [2], the residual activity is 97%. On the same count and under the same terms, the result for `O=C(O)/C=C/c1cc(Br)c(Br)c(Br)c1Br` reads 99%. Regarding `CCN1/C(=C/C(C)=O)Sc2ccc(OC)cc21`, in assay [2], the residual activity was determined as 100%. Regarding `Nc1ncnc2c1cnn2-c1ccccc1`, the residual activity in assay [2] was found to be 93%. For the compound `O=C1Nc2ccccc2/C1=C1/Nc2ccccc2/C1=N\OCCC(O)CO` (stereo not drawn), the residual activity in assay [2] stood at 68%. The same measure, in the same setting: then `N#CC(C#N)=C(N)/C(C#N)=C/c1ccc(O)cc1`, with 94%. Turning to `COc1cc2ncnc(Nc3ccc(O)c(Br)c3)c2cc1OC`, the figures for the residual activity in assay [1] and in assay [2] were 89% and 85%, respectively.

Take `O=C(c1ccccc1)c1ccc(N2CCOCC2)cc1O`: the residual activity in assay [2] stood at 96%. The same measure, in the same setting: the result for `COc1ccc(-c2cnc3c(-c4ccsc4)cnn3c2)cc1` reads 99%.

On to `O=C1NC(=O)/C(=C/c2ccc3c(c2)OC(F)(F)O3)S1`, for which the residual activity came to 92% in assay [1] and 93% in assay [2]. The matching figures for `Cc1ccc(S(=O)(=O)/C=C/C#N)cc1`: 96% and 92%.

Take `Nc1ncnc2[nH]nc(Nc3ccc(F)cc3)c12`: the residual activity in assay [1] was 103%; in assay [2] it was 97%. For the compound `COc1cc2nccc(Oc3ccc(NC(=S)NC(=O)c4ccccc4C)cc3)c2cc1OC`, the residual activity in assay [1] stood at 98%; in assay [2], 87%. `O=C1NC(=O)C(c2c[nH]c3ccccc23)=C1c1c[nH]c2ccccc12`: in assay [2], the residual activity came out at 98%.

These data come from ChEMBL document CHEMBL2218924, “A broad activity screen in support of a chemogenomic map for kinase signalling research and drug discovery” (Biochem J, 2013).
